VACV mCherry inh – vaccinia inhibition (mCherry reporter); Potency, µM (highest dose often 36.5 µM), usual class: inhibitors; 310,000 tested, 0.63% active; Vaccinia virus mCherry reporter infection, fluorescence; calls by dose curve; tested in A549 cells; note: nearly all actives have a fitted effect of over 35% in size
LmPK inh – LmPK (Leishmania mexicana) enzyme inhibition. Potency, µM (series often up to 57.5 µM), actives largely listed as inhibitors. AID 1721. purified LmPK, Kinase-Glo ATP luminescence, 1 h. 290,000 tested, 0.37% active
Target sequence (Q27686 whole entry, looked up): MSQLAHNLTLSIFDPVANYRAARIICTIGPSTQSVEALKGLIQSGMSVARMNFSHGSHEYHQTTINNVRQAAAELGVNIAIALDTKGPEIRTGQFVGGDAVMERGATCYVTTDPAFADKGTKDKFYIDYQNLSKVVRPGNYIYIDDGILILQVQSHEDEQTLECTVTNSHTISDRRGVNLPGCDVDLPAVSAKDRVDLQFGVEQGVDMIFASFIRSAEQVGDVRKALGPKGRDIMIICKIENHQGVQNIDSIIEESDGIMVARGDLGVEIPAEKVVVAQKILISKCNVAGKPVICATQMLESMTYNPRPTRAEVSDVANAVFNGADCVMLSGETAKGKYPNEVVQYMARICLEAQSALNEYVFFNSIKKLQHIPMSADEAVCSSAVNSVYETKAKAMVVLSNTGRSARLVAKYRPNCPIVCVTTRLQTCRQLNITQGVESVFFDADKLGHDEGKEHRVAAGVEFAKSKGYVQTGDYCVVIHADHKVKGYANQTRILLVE
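ATP generated from ADP (0.1 mM) and PEP (0.5 mM) by 0.1 nM LmPK over 1 h at room temperature (pH 7.2 imidazole buffer) was detected by coupled luciferase luminescence. Values were normalized to uninhibited and no-enzyme wells.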
Vaccinia Venus – vaccinia inhibition (Venus reporter); AID 720580; 330,000 tested, 0.46% active; Potency, µM (series often up to 36.5 µM), actives largely listed as inhibitors; Vaccinia virus Venus reporter expression, fluorescence; calls by dose curve; tested in A549 cells; note: nearly all actives have a fitted effect of over 30% in size
TbPYK inhibitor – T. brucei pyruvate kinase inhibition; 410,000 tested, 0.12% active; Potency, µM (series often up to 76.8 µM), usual class: inhibitors; Q57TT1; TbPYK enzyme, Kinase-Glo Plus ATP luminescence, 45 min; note: nearly all actives have a fitted effect of over 50% in size
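Luminescent Kinase-Glo Plus end-point after 45 min room-temperature reaction of T. brucei pyruvate kinase started with 130 uM ADP (final). Buffer TEA 50 mM pH 7.2 with KCl, MgCl2, BSA, Tween-20; titration-based qHTS with fitted concentration-effect curves.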
HCMV inh – inhibitors of human cytomegalovirus; HFF cells, HCMV-luciferase reporter, 72 h; active compounds read low; 410,000 tested, 4.5% active; activity change, negative = inhibition, % at 57.5 µM; in the data active = activity change below about -60%; inconclusive = no clear call, values can overlap the other calls; inactive = above about -39%
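Human foreskin fibroblasts infected with luciferase-reporter HCMV at MOI 1 PFU/cell, compounds at two doses. Luciferase measured 72 h post infection; normalized to buffer-only basal and Salinomycin (10uM) controls.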
Each line names hits and unclear results; the compound was inactive in the other large screens. Compounds with a hit are over-represented: about 5% of the library has one in this group of screens. Unless noted, calls come from the whole dose curve; as a rule, active = well fitted curve in the direction sought with a large enough effect; inconclusive = small, poorly fitted or top-dose-only effect, or another doubt; inactive = no such curve, though single readings can be large; an effect the other way counts as inactive or inconclusive.

COc1ccc(/C=C/C(=O)c2ccc3c(c2)OCO3)c(OC)c1	LmPK inh inconclusive (no result: VACV mCherry inh, Vaccinia Venus)
Cc1ccc(S(=O)(=O)N(CC(O)Cn2c3ccccc3c3ccccc32)c2cccc(C(N)=O)c2)cc1 (stereo not given)	HCMV inh -80.2 (no result: LmPK inh)
COc1ccc(NC(=O)Nc2ccc(C(=O)N3CCOCC3)cc2)cc1OC	none
Nc1nc(N)c(Cc2ccc(Cl)cc2Cl)c(N)n1	HCMV inh -73.5
CC(NC(=O)Cc1ccc(-c2ccccc2)cc1)c1ccccc1 (stereo not given)	none
CC12COC3(C(=O)Nc4nccs4)CC1CCC32C (stereo not given)	none
OCCC1CN(Cc2cccn2-c2cccnc2)CCN1C1CCCCC1 (stereo not given)	none
O=C(/C=C/c1ccc(Cl)cc1)Nc1ccc(CN2CCOCC2)cc1	HCMV inh -89
CCOC(=O)c1sc(NC(=O)C2CC(=O)N(c3ccccc3C)C2)nc1C (stereo not given)	none
O=C(CCn1cccn1)N1CCCC(N2CCN(c3cccc(C(F)(F)F)c3)CC2)C1 (stereo not given)	HCMV inh -62
NC(=S)NN=C1CCCCCCCCC1	VACV mCherry inh 20µM, Vaccinia Venus inconclusive (no result: LmPK inh)
CC(C)c1ccc(NC(=O)c2cc3sc(Cl)cc3n2C)cc1	none (no result: LmPK inh)
Cc1cccc(C(=O)Nc2ccc(N3CCN(c4ccc(C(F)(F)F)cn4)CC3)nc2)c1	none
Cn1ccc2c(-c3ccc4c(c3)OCCO4)cc3c(c21)C1CCC3C1 (stereo not given)	HCMV inh inconclusive (no result: LmPK inh)
CCCC[C@H]1COCCS(=O)(=O)N1Cc1cccc([N+](=O)[O-])c1	HCMV inh -100.1
Cc1cc(C)cc(NC(=O)CSc2oc(-c3ccco3)nc2S(=O)(=O)c2ccc(Cl)cc2)c1	VACV mCherry inh inconclusive, Vaccinia Venus inconclusive, HCMV inh -62 (no result: LmPK inh)
C=CCC(=O)N1CCC(n2nccc2NC(=O)CCOc2ccccc2)CC1	none (no result: VACV mCherry inh, Vaccinia Venus)
CC1(C)Cc2ccccc2-c2nnc(-c3ccco3)n21	none
O=[N+]([O-])c1cc(Cl)c2cccnc2c1O	VACV mCherry inh 28µM, Vaccinia Venus inconclusive, HCMV inh -74
CC1CCCC(NC(=S)Nc2ccc(SC(F)F)cc2)C1C (stereo not given)	VACV mCherry inh inconclusive, Vaccinia Venus 11.2µM, HCMV inh inconclusive
COc1ccc(N(CC(=O)Nc2c(C)n(C)n(-c3ccccc3)c2=O)S(=O)(=O)c2ccccc2)cc1OC	none
CCc1ccc(Sc2cc(C(=O)NCCCN3CCC(C)CC3)c3ccccc3n2)cc1	HCMV inh -77.1 (no result: LmPK inh)
O=C(Nc1ccc(F)cc1)Nc1cc(OCC(F)(F)F)cc(OCC(F)(F)F)c1	VACV mCherry inh 10µM, Vaccinia Venus inconclusive, HCMV inh -101
COc1ccc(CNC(=O)c2cn(Cc3ccc(S(=O)(=O)N(C)C)cc3)c(=O)s2)cc1	HCMV inh -81 (no result: LmPK inh)
Cc1cc(C)nc(NS(=O)(=O)c2ccc(Br)cc2)n1	none (no result: VACV mCherry inh, Vaccinia Venus)
Cc1ccc([C@@H]2C[C@H]3[C@@H](CN2S(=O)(=O)c2ccc(Cl)cc2)C(=O)C[C@@H](c2cccc4ccccc24)N3S(=O)(=O)c2ccc(C)cc2)cc1	none (no result: LmPK inh)
CC(=O)Nc1ccc(NC(=O)C2CCN(c3ccc(C(F)(F)F)cn3)CC2)cc1	HCMV inh -67
COc1ccccc1CCC(=O)Nc1ccc2c(c1)c(=O)n(C)n2Cc1ccc(F)cc1	none (no result: LmPK inh)
Cc1n[nH]c(=O)c2c(NC(=O)CSc3nn(-c4ccccc4)c(=S)s3)oc(C)c12	HCMV inh -98 (no result: LmPK inh)
COc1ccc(CN(CCC#N)C(=S)NC(=O)c2ccccc2)cc1	LmPK inh 20µM, TbPYK inhibitor inconclusive (no result: VACV mCherry inh)
Cc1ccc(OCC(=O)N(C)CC(=O)Nc2ccccc2Cl)c([N+](=O)[O-])n1	HCMV inh -84 (no result: LmPK inh)
O=C(Cc1c(Cl)cccc1Cl)Nc1ccncc1Cl	none (no result: VACV mCherry inh, Vaccinia Venus, HCMV inh)
Cc1cccn2c1nc(=S)n2C(=O)c1ccco1	LmPK inh 10µM
CCC(=O)Nc1ccc(C(=O)Nc2cccnc2)cc1	none
CCCCc1c(-c2ccccc2)ncn1CCc1ccccc1OC	VACV mCherry inh inconclusive, Vaccinia Venus inconclusive, HCMV inh -75 (no result: LmPK inh)
COc1ccc(C2=Nc3ccccc3N(C(=O)c3ccc4c(c3)OCO4)C2C(=O)NCc2ccccc2)cc1 (stereo not given)	VACV mCherry inh inconclusive, HCMV inh -71.5 (no result: LmPK inh, TbPYK inhibitor)
COc1ccc(-c2noc(CCCC(=O)Nc3ccc(C(N)=O)cc3)n2)cc1	HCMV inh -89.7 (no result: VACV mCherry inh, Vaccinia Venus)
CCCCSc1nsc(NC(C)=O)n1	none (no result: VACV mCherry inh, Vaccinia Venus, TbPYK inhibitor)
COc1ccc(NC(=O)Cc2ccccc2)cn1	none
CCCCOc1cccc(C2(C(=O)O)CCCC2)c1	HCMV inh inconclusive (no result: VACV mCherry inh)
COc1ccccc1NC(=O)c1c(Nc2ccccc2C)sc(C(=O)Nc2cccc(Cl)c2)c1N	Vaccinia Venus inconclusive, HCMV inh -97
COc1ccccc1NC(=O)Nc1ccc(S(=O)(=O)Nc2onc(C)c2C)cc1	none (no result: LmPK inh)
Cc1nc2ncnn2c(C)c1CCC(=O)Oc1ccccc1	HCMV inh -60.3 (no result: VACV mCherry inh, Vaccinia Venus)
Nc1ccccc1C(=O)/C=C/c1ccc2c(c1)OCO2	VACV mCherry inh inconclusive, LmPK inh 14.1µM, Vaccinia Venus inconclusive, HCMV inh -71.0
OC1C=C2CCN3Cc4cc5c(cc4C(C1O)C23)OCO5 (stereo not given)	VACV mCherry inh inconclusive, Vaccinia Venus 7.08µM (no result: LmPK inh, TbPYK inhibitor, HCMV inh)
CC(C)n1nccc1N(Cc1ccc(C#N)cc1)S(=O)(=O)c1ccccc1	none
COc1ccc(-c2c(C(C)=O)c(C)n(C)c2C)cc1	none
O=C(/C=C/c1ccc2c(c1)OCO2)Nc1cccnc1	LmPK inh 22.4µM
NC(=O)c1sc2nc3c(c(-c4cccs4)c2c1N)CCCCC3	HCMV inh -86.2
O=c1[nH]cc(F)c(=O)[nH]1	VACV mCherry inh 5.6µM, HCMV inh inconclusive
CC1=C(CO)C(=O)OC([C@@H](C)C2CC[C@H]3C4C[C@H]5O[C@]56[C@@H](O)C=CC(=O)[C@]6(C)C4CC[C@]23C)C1 (stereo not given in full)	VACV mCherry inh 10µM, Vaccinia Venus inconclusive, HCMV inh -107
O=C(c1cc(-c2cccs2)nn1-c1ccccc1)N1CCN(S(=O)(=O)c2ccccc2)CC1	none (no result: LmPK inh)
CCc1nnc(N/N=C/c2cc(Br)c(O)cc2O)n1N	VACV mCherry inh inconclusive, Vaccinia Venus inconclusive
COc1cc(OC)cc(C(=O)N[C@H](C(=O)Nc2cc(C)cc(C)c2)C(C)C)c1	HCMV inh -76
COc1ccccc1N(C(=O)CCl)c1cn(C(C)=O)c2ccccc12	HCMV inh -97 (no result: VACV mCherry inh, Vaccinia Venus)
CCOC(=O)C1=C(CS(=O)(=O)c2ccc(C)cc2)NC(=O)NC1c1cc(OC)c(O)c(OC)c1 (stereo not given)	none (no result: VACV mCherry inh, Vaccinia Venus)
COC(=O)C1=C(C)NC(=O)NC1c1cn(-c2ccccc2)nc1-c1ccc(OC)c(Br)c1 (stereo not given)	none (no result: LmPK inh)

Compound activity as filed in PubChem.
